The text below walks through data of ChEMBL document CHEMBL1961873, “Compounds: GSK PKIS; Assays: Nanosyn kinase panel” (2012).

Structures are written as SMILES.

The target of assay [1] is Ribosomal protein S6 kinase alpha-6 (Homo sapiens) (UniProt Q9UK32). The note with it: at 1 µM.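 Also: each value is a mean inhibition of RSK4 from a GSK PKIS panel screen.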
In assay [2] the target is T1, Serine/threonine-protein kinase Sgk1 (Homo sapiens) (UniProt O00141).
T1 sequence (whole entry): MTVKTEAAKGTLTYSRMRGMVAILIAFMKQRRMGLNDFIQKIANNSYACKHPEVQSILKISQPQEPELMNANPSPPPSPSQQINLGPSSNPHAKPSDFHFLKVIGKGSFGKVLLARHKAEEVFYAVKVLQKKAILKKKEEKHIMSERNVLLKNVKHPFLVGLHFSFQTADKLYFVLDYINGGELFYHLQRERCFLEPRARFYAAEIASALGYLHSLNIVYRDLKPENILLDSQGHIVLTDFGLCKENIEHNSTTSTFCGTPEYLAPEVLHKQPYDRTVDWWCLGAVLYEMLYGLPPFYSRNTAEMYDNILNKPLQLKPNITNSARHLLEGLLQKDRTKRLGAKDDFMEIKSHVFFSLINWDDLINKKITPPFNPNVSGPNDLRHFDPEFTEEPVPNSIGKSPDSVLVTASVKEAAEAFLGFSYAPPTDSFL
Conditions: at 0.1 µM.

The target of assay [3] is T1, Serine/threonine-protein kinase Sgk1 (Homo sapiens). The note with it: at 1 µM.
The target in assay [4] is T2, Serine/threonine-protein kinase Sgk2 (Homo sapiens) (UniProt Q9HBY8).
T2 sequence (whole entry): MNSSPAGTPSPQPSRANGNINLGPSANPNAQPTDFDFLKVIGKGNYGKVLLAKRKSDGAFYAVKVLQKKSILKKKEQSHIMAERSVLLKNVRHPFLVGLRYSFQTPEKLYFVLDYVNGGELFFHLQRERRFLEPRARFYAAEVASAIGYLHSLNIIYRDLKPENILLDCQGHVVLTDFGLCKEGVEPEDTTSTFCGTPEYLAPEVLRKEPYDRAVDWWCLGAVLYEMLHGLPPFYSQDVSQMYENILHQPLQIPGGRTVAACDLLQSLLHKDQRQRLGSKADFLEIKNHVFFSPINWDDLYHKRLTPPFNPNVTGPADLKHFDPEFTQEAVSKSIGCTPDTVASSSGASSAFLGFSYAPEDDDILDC
Conditions: at 0.1 µM.

Assay [5] has as its target T2, Serine/threonine-protein kinase Sgk2 (Homo sapiens). The note with it: at 1 µM.
Assay [6] addresses T3, Serine/threonine-protein kinase Sgk3 (Homo sapiens) (UniProt Q96BR1).
T3 sequence (whole entry): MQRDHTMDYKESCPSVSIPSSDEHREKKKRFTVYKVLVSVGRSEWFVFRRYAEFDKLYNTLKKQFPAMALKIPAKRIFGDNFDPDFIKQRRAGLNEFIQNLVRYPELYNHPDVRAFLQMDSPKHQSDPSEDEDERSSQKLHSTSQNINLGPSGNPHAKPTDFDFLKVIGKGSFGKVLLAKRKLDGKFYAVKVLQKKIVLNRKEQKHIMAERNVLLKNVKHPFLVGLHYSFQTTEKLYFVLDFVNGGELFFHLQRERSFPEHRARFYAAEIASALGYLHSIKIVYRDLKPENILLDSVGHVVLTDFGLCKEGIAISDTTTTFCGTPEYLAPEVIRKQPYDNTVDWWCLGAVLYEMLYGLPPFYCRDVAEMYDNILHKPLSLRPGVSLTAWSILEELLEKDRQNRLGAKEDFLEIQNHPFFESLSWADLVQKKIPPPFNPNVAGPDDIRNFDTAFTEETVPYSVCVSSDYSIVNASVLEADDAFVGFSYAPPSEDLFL
Conditions: at 0.1 µM.

The target of assay [7] is T3, Serine/threonine-protein kinase Sgk3 (Homo sapiens). Conditions: at 1 µM.
For assay [8], the target named is 5'-AMP-activated protein kinase catalytic subunit alpha-1 (Homo sapiens) (UniProt Q13131). The note with it: at 0.1 µM.
5'-AMP-activated protein kinase catalytic subunit alpha-1 (Homo sapiens), sequence (Q13131 whole entry, looked up): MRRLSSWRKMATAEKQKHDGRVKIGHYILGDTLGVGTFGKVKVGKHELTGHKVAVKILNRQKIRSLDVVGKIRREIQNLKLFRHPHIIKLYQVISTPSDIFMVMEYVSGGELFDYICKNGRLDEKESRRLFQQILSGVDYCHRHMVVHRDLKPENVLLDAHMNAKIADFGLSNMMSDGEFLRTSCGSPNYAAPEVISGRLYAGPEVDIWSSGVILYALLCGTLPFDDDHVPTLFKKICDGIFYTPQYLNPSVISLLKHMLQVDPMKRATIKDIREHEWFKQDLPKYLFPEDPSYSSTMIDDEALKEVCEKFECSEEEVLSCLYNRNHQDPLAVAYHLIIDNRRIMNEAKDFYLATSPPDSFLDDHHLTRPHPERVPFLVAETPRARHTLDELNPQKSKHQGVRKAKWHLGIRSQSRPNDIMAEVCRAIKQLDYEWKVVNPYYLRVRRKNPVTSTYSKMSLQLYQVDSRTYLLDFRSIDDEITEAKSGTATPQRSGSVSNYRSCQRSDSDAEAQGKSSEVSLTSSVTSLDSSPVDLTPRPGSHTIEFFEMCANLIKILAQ
For assay [9] the target is unchanged. The note with it: at 1 µM.
The target of assay [10] is 5'-AMP-activated protein kinase catalytic subunit alpha-2 (Homo sapiens) (UniProt P54646). Conditions: at 0.1 µM.
5'-AMP-activated protein kinase catalytic subunit alpha-2 (Homo sapiens), sequence (P54646 whole entry, looked up): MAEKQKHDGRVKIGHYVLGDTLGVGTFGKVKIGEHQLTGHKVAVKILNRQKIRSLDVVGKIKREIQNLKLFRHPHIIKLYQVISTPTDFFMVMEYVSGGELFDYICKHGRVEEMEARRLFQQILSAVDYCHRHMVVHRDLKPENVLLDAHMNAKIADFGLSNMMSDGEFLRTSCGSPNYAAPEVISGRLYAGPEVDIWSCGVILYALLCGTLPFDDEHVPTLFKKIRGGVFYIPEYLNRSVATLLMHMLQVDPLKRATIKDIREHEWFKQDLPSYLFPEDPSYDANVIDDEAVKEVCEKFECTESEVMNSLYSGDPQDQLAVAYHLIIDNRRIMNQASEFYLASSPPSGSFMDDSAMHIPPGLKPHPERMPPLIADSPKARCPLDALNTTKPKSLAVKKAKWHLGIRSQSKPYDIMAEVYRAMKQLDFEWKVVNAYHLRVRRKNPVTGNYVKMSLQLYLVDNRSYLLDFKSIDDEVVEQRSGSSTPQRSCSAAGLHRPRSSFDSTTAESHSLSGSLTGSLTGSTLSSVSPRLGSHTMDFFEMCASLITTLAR
The target is the same in assay [11]. The note with it: at 1 µM.
Assay [12] has as its target T4, NUAK family SNF1-like kinase 1 (Homo sapiens) (UniProt O60285).
T4 sequence (whole entry): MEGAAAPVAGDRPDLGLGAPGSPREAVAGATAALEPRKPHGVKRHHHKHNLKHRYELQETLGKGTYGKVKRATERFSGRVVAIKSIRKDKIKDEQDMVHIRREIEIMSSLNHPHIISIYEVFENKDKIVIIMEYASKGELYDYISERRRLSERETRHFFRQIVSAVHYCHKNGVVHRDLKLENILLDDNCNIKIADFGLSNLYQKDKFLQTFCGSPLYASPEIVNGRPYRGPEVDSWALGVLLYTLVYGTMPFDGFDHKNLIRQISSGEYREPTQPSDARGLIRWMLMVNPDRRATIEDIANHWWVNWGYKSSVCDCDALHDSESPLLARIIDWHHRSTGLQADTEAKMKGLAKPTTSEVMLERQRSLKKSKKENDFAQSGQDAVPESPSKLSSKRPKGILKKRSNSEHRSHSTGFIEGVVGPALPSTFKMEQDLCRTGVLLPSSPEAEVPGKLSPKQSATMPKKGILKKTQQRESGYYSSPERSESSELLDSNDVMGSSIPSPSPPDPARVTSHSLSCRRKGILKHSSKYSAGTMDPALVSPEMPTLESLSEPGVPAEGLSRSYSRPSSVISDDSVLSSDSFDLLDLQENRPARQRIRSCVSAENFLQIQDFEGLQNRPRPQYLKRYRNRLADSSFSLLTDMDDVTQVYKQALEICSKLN
The note with it: at 0.1 µM.

The target in assay [13] is T4, NUAK family SNF1-like kinase 1 (Homo sapiens). The note with it: at 1 µM.
Assay [14] addresses T5, Serine/threonine-protein kinase BRSK1 (Homo sapiens) (UniProt Q8TDC3).
T5 sequence (whole entry): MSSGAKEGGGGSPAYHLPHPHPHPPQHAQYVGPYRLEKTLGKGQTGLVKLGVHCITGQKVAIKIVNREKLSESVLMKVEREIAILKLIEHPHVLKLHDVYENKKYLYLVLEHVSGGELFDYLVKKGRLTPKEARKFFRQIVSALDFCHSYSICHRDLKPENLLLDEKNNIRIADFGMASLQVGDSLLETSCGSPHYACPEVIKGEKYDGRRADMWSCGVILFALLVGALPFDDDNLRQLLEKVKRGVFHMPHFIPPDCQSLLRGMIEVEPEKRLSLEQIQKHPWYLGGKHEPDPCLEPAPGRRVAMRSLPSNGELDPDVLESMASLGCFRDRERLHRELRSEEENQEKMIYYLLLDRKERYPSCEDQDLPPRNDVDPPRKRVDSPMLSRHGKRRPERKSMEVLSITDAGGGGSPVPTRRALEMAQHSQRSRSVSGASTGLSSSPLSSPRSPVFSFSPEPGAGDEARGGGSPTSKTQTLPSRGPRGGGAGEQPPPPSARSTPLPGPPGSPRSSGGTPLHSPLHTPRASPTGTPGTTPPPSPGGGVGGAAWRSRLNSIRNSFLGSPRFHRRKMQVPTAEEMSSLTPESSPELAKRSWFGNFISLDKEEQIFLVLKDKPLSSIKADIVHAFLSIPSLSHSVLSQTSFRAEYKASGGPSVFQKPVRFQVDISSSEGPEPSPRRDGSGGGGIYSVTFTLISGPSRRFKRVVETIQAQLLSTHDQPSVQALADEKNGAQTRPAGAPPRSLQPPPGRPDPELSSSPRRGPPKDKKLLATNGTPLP
The note with it: at 0.1 µM.

The target in assay [15] is T5, Serine/threonine-protein kinase BRSK1 (Homo sapiens). The note with it: at 1 µM.
The target of assay [16] is T6, Serine/threonine-protein kinase BRSK2 (Homo sapiens) (UniProt Q8IWQ3).
T6 sequence (whole entry): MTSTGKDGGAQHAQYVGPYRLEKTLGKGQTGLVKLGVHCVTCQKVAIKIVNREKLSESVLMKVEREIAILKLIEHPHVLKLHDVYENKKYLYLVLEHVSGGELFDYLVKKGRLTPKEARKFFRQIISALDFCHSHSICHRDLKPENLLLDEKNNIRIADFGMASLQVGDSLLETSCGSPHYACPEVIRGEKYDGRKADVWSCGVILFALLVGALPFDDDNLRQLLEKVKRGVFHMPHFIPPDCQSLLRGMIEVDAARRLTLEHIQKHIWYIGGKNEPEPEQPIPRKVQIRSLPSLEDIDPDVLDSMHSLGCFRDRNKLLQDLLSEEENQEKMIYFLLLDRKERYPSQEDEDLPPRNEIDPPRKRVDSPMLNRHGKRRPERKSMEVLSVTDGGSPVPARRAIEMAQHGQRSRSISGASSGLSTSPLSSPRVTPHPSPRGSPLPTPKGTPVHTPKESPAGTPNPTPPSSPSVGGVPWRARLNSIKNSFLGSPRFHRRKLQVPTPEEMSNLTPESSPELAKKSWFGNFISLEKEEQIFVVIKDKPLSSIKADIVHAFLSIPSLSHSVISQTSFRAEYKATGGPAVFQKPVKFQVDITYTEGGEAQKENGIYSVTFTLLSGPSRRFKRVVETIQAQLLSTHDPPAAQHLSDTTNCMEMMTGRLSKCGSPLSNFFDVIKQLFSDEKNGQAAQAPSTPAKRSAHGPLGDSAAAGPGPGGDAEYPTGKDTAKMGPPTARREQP
The note with it: at 0.1 µM.

The target of assay [17] is T6, Serine/threonine-protein kinase BRSK2 (Homo sapiens). The note with it: at 1 µM.
In assay [18] the target is Calcium/calmodulin-dependent protein kinase type 1D (Homo sapiens) (UniProt Q8IU85). The note with it: at 0.1 µM.
Calcium/calmodulin-dependent protein kinase type 1D (Homo sapiens), sequence (Q8IU85 whole entry, looked up): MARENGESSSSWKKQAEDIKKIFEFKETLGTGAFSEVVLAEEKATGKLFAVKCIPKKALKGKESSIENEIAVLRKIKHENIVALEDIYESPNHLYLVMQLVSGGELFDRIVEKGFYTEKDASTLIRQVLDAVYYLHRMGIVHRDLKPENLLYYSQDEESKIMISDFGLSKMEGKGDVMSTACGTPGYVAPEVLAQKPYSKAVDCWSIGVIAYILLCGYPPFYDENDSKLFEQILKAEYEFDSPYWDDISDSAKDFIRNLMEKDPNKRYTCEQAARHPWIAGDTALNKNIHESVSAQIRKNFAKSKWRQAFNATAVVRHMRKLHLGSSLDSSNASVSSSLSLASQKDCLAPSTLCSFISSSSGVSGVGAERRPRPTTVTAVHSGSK
Assay [19] shares this target. Conditions: at 1 µM.
Assay [20] addresses Calcium/calmodulin-dependent protein kinase type II subunit alpha (Homo sapiens) (UniProt Q9UQM7). The note with it: at 0.1 µM.

Calcium/calmodulin-dependent protein kinase type II subunit alpha (Homo sapiens), sequence (Q9UQM7 whole entry): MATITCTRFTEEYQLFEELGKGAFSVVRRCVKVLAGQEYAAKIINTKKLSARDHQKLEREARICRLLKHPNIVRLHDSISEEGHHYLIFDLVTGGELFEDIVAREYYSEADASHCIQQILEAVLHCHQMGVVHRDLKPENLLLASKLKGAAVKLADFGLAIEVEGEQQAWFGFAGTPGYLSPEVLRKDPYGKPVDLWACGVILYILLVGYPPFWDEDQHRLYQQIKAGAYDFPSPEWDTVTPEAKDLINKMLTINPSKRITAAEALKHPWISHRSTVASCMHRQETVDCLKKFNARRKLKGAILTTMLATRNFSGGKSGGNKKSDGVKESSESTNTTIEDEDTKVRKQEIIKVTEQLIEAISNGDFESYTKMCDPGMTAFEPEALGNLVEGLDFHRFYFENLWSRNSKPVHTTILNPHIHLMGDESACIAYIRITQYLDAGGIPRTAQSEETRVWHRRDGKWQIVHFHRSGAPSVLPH
Ribosomal protein S6 kinase alpha-6 (Homo sapiens), sequence (Q9UK32 whole entry): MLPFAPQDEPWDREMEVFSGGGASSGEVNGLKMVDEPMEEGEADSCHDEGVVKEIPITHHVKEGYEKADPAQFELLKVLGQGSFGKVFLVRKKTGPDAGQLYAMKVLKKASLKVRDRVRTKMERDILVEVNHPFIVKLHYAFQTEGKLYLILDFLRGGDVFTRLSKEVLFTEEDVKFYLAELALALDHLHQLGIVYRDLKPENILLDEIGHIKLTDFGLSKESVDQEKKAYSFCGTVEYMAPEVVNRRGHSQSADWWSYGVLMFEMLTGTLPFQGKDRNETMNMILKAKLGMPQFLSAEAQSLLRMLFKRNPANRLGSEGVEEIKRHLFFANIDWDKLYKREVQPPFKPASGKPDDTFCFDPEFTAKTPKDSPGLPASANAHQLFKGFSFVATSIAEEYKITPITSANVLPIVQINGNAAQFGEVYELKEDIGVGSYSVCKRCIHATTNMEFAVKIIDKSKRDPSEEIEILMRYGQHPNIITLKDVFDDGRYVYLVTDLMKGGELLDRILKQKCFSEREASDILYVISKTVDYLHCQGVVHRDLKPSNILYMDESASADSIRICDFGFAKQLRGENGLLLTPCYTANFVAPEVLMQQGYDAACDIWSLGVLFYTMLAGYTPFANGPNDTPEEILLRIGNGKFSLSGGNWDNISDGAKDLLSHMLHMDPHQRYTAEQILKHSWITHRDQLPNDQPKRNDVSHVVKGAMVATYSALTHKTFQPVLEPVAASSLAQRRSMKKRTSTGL

Usually inhibition stands for the relative decrease from the control value, in per cent. For `COc1cc(C)c(NC(=O)CN(C)C)cc1Nc1nc(Nc2cccc(F)c2C(N)=O)c2cc[nH]c2n1`, the inhibition was 23.1% in [1]; 1.87% in [2]; -1.3% in [3]; 1.44% in assay [4]; 0.65% in [5]; 0.69% in assay [6]. Also, the inhibition was 0.16% in [7]; 1.03% in assay [8]; 0.78% in [9]; 1.06% in assay [10]; 4.27% in assay [11]; -0.32% in [12]. The inhibition in assay [13] was 4.12%; in assay [14], 1.09%; in assay [15] it was 0.73%; in assay [16], 0.37%; in [17], -2.24%; in assay [18], 2.17%. For the same compound, the inhibition in assay [19] turned out to be 16.7%; in assay [20], 3.26%.
As to `CS(=O)(=O)CCN(CC#N)Cc1ccc(-c2ccc3ncnc(Nc4ccc(OCc5cccc(F)c5)c(Cl)c4)c3c2)o1`, the inhibition in [1] is -0.88%; in [2], 3.63%; in assay [3], 0.86%; in assay [4] it was 1.72%; in assay [5] it was -1.45%; in assay [6], 0.78%. In addition, the inhibition in [7] is 3.35%; in assay [8], 3.45%; in assay [9], 0.16%; in assay [10], 3.89%; in [11] it was -0.61%; in [12], 0.1%. The inhibition was 1.9% in [13]; 0.56% in [14]; -2.91% in assay [15]; 0.28% in assay [16]; 0.65% in assay [17]; -1.29% in assay [18]. Moreover, the inhibition in [19] was -1.27%; in assay [20], -0.98%.
`NC(=O)c1ccc(-c2nc(-c3ccccn3)c(-c3ccc4c(c3)OCO4)[nH]2)cc1`: the inhibition was 1.4% in [1]; 1.94% in assay [2]; 3.63% in assay [3]; 1.68% in assay [4]; 8.98% in assay [5]; 1.19% in [6]. The inhibition was 4.38% in [7]; 2.69% in [8]; 2.55% in assay [9]; 0.83% in [10]; 2.23% in [11]; 0.4% in assay [12]. Besides, the inhibition in [13] is 1.15%; in assay [14], -0.32%; in assay [15], -0.03%; in assay [16], 0.53%; in assay [17] it was 1.06%; in assay [18] it was 0.53%. In addition, the inhibition in assay [19] was 0.23%; in [20], 1.86%.
